HSF-1 act: increases HSF-1 driven luciferase reporter signal; NIH3T3-HGL HSF-1 luciferase reporter, MG132, 8 h; 100% = twice DMSO control signal; activation, % at 9 µM; 300,000 compounds, 1.7% hits;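 active = mean replicate activation of at least 50% with a set share of replicates each reaching 50%; inconclusive = only one of those two conditions met; inactive = mean below 50% and too few replicates reaching it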
HIF act: HIF pathway transcriptional activation; U2OS HRE-luciferase reporter, luminescence; normalized: DMSO 0%, desferrioxamine 100%; activation, % at 7.5 µM (by protocol); 300,000 compounds, 0.32% hits; AID 1910;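 active = mean activation of at least 10% of the iron chelator positive control signal, with at least half of replicates also reaching 10%; inconclusive = mean and replicate majority disagree about reaching 10%; inactive = mean and most replicates under 10%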
ARNT-TACC3 inh: disruptors of human ARNT/TACC3 interaction; AlphaScreen His-ARNT PAS-B/GST-TACC3 binding, luminescence; TACC3 fragment carries E629A point mutation; inhibition, % at 9.99 µM; 390,000 compounds, 0.66% hits;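 active = mean inhibition of replicates at least 50% and at least half of replicates each reaching 50%; inconclusive = half or more replicates reach 50% but mean below 50%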
HSF1 inhib: HSF1 inhibition; NIH3T3-HGL HSE-luciferase, MG132-induced, luminescence 8 h; stronger effect = lower value; activity change, negative = inhibition, % at 7.5 µM (by protocol); 300,000 compounds, 0.77% hits; AID 2098;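 active = more than half of replicate wells show activity change below -50%, luminescence cut by over half; inconclusive = some wells, but at most half, below -50%; inactive = no replicate well below -50%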;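 note: luciferase reports HSF-1 transcriptional activity via heat shock element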
HSP90 inh: HSP90 refolding inhibition in rabbit reticulocyte lysate; inhibition, % at 5.6 µM; AID 1789; luciferase refolding luminescence, 3 h; 290,000 compounds, 0.91% hits;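 active = inhibition above the screen-wide mean plus 3 SD, computed separately per campaign, cut at about 16% in these data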;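 note: inhibitors lower the luminescence because luciferase stays unfolded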
Large screens that a line does not name were inactive. Hits are enriched below; roughly 3.1% of the tested compounds scored in any of these assays.

C[C@H]1CN([C@@H](C)CO)C(=O)c2cc(-c3cncnc3)cnc2O[C@@H]1CN(C)C(=O)Cc1cccnc1	none (no result: HSF-1 act, HIF act, HSF1 inhib, HSP90 inh)
COc1ccccc1S(=O)(=O)N1CC[C@@H]2[C@H](CO)N(C)c3ccc(C#Cc4cccc(F)c4)cc3[C@@H]21	none (no result: HSF-1 act, HIF act, HSF1 inhib, HSP90 inh)
CC1CCN(CCc2nc3cc(NC(=O)COc4ccc(Cl)cc4)ccc3n2C)CC1	HSF-1 act 71.6
O=C(NCc1cccnc1)/C(=C/c1ccc(-c2ccc(Cl)cc2)o1)S(=O)(=O)c1ccccc1	HSF-1 act 86.9
O=C(/C=C/Sc1ccccc1)c1ccccc1	HSF-1 act 117
COC1=CC(=O)C(C2CC(=O)c3c(O)cc(O)cc3O2)=CC1=O (stereo not given)	none (no result: HIF act, HSP90 inh)
COc1ccc(C(=O)Nc2cnccn2)cc1[N+](=O)[O-]	none
CCOc1ccc(-c2nc3ccccc3c(=O)o2)cc1	HSF-1 act 55
CCOc1ccc(-c2ccc(C=O)o2)c([N+](=O)[O-])c1	HSF-1 act 109
O=C(CCl)N1CCN2C(=O)c3ccccc3C12c1ccc(Cl)cc1 (stereo not given)	HSF-1 act 76
CS/C(Nc1cc(Cl)ccc1Cl)=C(/C#N)C(=O)c1ccco1	HSF-1 act 54
CC1(C)NC(=O)N(CCCCOc2ccccc2[N+](=O)[O-])C1=O	none (no result: ARNT-TACC3 inh)
Cc1ncoc1C(=O)Nc1ccc(Oc2ccccc2)cc1	HSF-1 act 52
O=C(NCC(F)(F)F)[C@H]1[C@H](CO)[C@H]2Cn3c(cccc3=O)[C@H]2N1C(=O)C1CCC1	none (no result: HSF-1 act, HIF act, HSF1 inhib, HSP90 inh)
Cc1c(C)n(Cc2ccccc2)c2ccc(C(=O)O)cc12	none (no result: ARNT-TACC3 inh, HSP90 inh)
COc1ccc(C(=O)Nc2ccc3c(c2)OC[C@@H](C)NC[C@H](C)[C@H](OC)CN(C)C3=O)cc1	none (no result: HSF-1 act, HIF act, HSF1 inhib, HSP90 inh)
COCCNC(=S)Nc1cc(OC)c(OC)cc1C#N	ARNT-TACC3 inh 50
Oc1ccc(C=NNc2ccccn2)c(O)c1	ARNT-TACC3 inh 60.3 (no result: HSF-1 act, HIF act, HSF1 inhib, HSP90 inh)
COc1ccccc1N(CC(=O)N/N=C/c1c(O)ccc2ccccc12)S(C)(=O)=O	HIF act 11, ARNT-TACC3 inh 83
O=[N+]([O-])c1nn(-c2ccc3c(c2)OCCO3)n(O)c1=Nc1ccccc1	HSF1 inhib -89
CC(C)C#Cc1ccc([C@H]2[C@@H](C#N)N(C(=O)c3ccccn3)[C@@H]2CO)cc1	none (no result: HSF-1 act, HIF act, HSF1 inhib, HSP90 inh)
C[C@@H]1CN([C@@H](C)CO)C(=O)c2cc(NC(=O)c3ccccc3)ccc2O[C@@H](C)CCCCO[C@H]1CN(C)Cc1ccc(C(=O)O)cc1	none (no result: HSF-1 act, HIF act, HSF1 inhib, HSP90 inh)
[O-]/[N+](=C\C=C\c1ccccc1)c1ccccc1	HSF-1 act 62
CO[C@@H](CN(C)C(=O)c1ccccc1F)[C@@H](C)CN([C@H](C)CO)S(=O)(=O)c1ccc(Cl)cc1	none (no result: HSF-1 act, HIF act, HSF1 inhib, HSP90 inh)
OCCNC(=S)Nc1ccc(Cl)c(Cl)c1	none
Cc1cc(S(=O)(=O)N2CCCC2)ccc1OCC(=O)NCc1ccccc1	HSF1 inhib -77
C[C@@H]1CN([C@H](C)CO)C(=O)c2cc(NC(=O)CCC(F)(F)F)ccc2O[C@H]1CN(C)C	none (no result: HSF-1 act, HIF act, HSF1 inhib, HSP90 inh)
Cc1ccc(SCCOCCN2CCOCC2)cc1	none
Oc1ccccc1OCc1nc2ccccc2s1	HSF-1 act 74
Cc1ccc(N2C(=O)c3ccccc3C2O)nc1 (stereo not given)	HSP90 inh 33 (no result: ARNT-TACC3 inh)
O=C(NCC(=O)N(c1cccc(F)c1)C(C(=O)NC1CCCC1)c1ccncc1)c1ccco1 (stereo not given)	HSF-1 act 54
COC(=O)C1=C(C)NC2=C(C(=O)CCC2)C1c1cn(Cc2ccc(Br)cc2)nc1-c1ccccc1 (stereo not given)	none
COc1cccc(OC)c1C(=O)Nc1sc2c(c1C(N)=O)CCN(Cc1ccccc1)C2	none
O=C(Nc1nccs1)c1cccc(N2C(=O)c3cccc4c([N+](=O)[O-])ccc(c34)C2=O)c1	HSF-1 act 170.3
CCC(=O)N(C)C[C@H]1Oc2ncc(C#Cc3ccccc3)cc2C(=O)N([C@H](C)CO)C[C@@H]1C	none (no result: HSF-1 act, HIF act, HSF1 inhib, HSP90 inh)
O=C(Cc1ccc(F)cc1)OCC(=O)c1cc2ccccc2o1	HSP90 inh 16
CN(Cc1cccs1)C(=O)c1ccc(S(=O)(=O)N2CCCCC2)cc1	none
Cc1ccc([N+](=O)[O-])cc1NC(=O)CSc1n[nH]c(-c2cccnc2)n1	HSF1 inhib -87
COc1ccc(-c2cc(CCCC(=O)NCCc3ccccc3)no2)cc1	none
CN1C2CCC1/C(=C\c1ccccc1F)C(=O)/C2=C/c1ccccc1F	HSF-1 act 106
COc1cccc(OCc2ccc(Cl)cc2)c1C#N	HSF-1 act 61
CC(C)CC(=O)NC(NC(=O)CC(C)C)c1cccc([N+](=O)[O-])c1	HSF1 inhib -69.6
COCCN(C(=O)COC(=O)/C=C/c1ccc(C(F)(F)F)cc1)c1c(N)n(Cc2ccccc2)c(=O)[nH]c1=O	HSF1 inhib -67 (no result: HSP90 inh)
CC1CN(C(=O)CS(=O)(=O)Cc2ccccc2)CC(C)O1 (stereo not given)	HSF-1 act 59.9 (no result: ARNT-TACC3 inh)
COc1ccc(C(=O)O/N=C(\N)c2ccc(OC)c(OC)c2)c(OC)c1	none
CC(OC(=O)CN1C(=O)NC2(CCCC2)C1=O)C(=O)c1ccccc1 (stereo not given)	HSF1 inhib -70 (no result: HSP90 inh)
Cc1c(C2=CCN(S(=O)(=O)c3ccc(Br)cc3)CC2)c2ccccc2n1C	HSF1 inhib -59.8
Cc1nc(N/N=C/c2ccc(O)cc2O)cc(N2CCOCC2)n1	ARNT-TACC3 inh 65.0
O=C(Cn1nnc(-c2ccncc2)n1)N1CCc2ccccc21	none
N/C(Cc1ccc([N+](=O)[O-])cc1)=N\OC(=O)Cc1ccccc1	none
C/C(=N\NC(=O)c1ccccc1Cl)c1ccccn1	ARNT-TACC3 inh 67
Cn1c(-c2nonc2N)nc2ccccc21	HSF1 inhib -74
COc1ccccc1-c1cn(CC[C@@H]2CC[C@@H](NS(=O)(=O)c3ccccc3C)[C@H](CO)O2)nn1	none (no result: HSF-1 act, HIF act, HSF1 inhib, HSP90 inh)
NC(=O)c1nsc(C(=O)N(c2cccc(F)c2)C(C(=O)NC2CCCC2)c2ccco2)c1N (stereo not given)	HSF1 inhib -81
O=C(Nc1ccc(S(=O)(=O)N2CCCCCC2)cc1)c1[nH]ncc1[N+](=O)[O-]	HSF-1 act 107
CC=Cc1ccc2n(c1=O)C[C@H]1[C@H](CO)[C@@H](C(=O)NCCC)N(C(=O)CC3CC3)[C@@H]21 (mixture of isomers)	none (no result: HSF-1 act, HIF act, HSF1 inhib, HSP90 inh)
O=C(CN1C(=O)S/C(=C\C=C\c2ccccc2)C1=O)Nc1ccc(O)cc1	HSF-1 act 58.8 (no result: ARNT-TACC3 inh)
O=C(CCCN1C(=O)S/C(=C/C=C/c2ccccc2)C1=O)Nc1ccc(C(=O)O)cc1	none
CCSc1nnc([C@H](Cc2c[nH]c3ccccc23)NC(=O)OC(C)(C)C)o1	HSF-1 act 59
CC1(C)NC(=O)N(CCCOc2ccccc2Br)C1=O	HSF-1 act 52 (no result: ARNT-TACC3 inh)
C[C@H](CO)N1C[C@H](C)[C@H](CN(C)C(=O)Nc2ccc3c(c2)OCO3)OCCCC[C@H](C)Oc2ccc(NC(=O)NC3CCCCC3)cc2C1=O	none (no result: HSF-1 act, HIF act, HSF1 inhib, HSP90 inh)
Oc1ccccc1/C=N/Nc1nccnc1Cl	HIF act 126.6, ARNT-TACC3 inh 67.0
